Experimental data reported in PubChem BioAssay AID1159580 (chemical genetic matrix, 2015).
Screen size: about 5,500 compounds; about 2,000 (36%) were called active. Inconclusive results (about 18%) are left out. Cut-off read from the data, not from the text of the source: active = normalized growth mostly below about 0.91 (no sharp cut-off); inconclusive = no clear call, values can overlap the other calls; inactive = mostly above about 0.92. Some of the results follow.

Test: chemical genetic growth profiling, strain panel (AID 1159580);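 note: tested at 20 µM; growth read once vehicle control cultures reached saturation at 30 °C; 1 = growth at the plate median or of vehicle wells; lower values mean less growth of the strain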
Settings: S. cerevisiae deletion strains, growth OD
[1] = locus YAL013W, strain DEP1, active compounds read low
[2] = locus YDR150W, strain NUM1, active compounds read low
[3] = locus YGR078C, strain PAC10, active compounds read low
[4] = locus YNL153C, strain GIM3, active compounds read low
[5] = locus YPL241C, strain CIN2, active compounds read low

Measured: normalized growth

Nc1ccc(C(=O)/C(=C\c2cccc([N+](=O)[O-])c2)C(=O)c2ccc(-c3ccccc3)cc2)cc1
inactive: [1] 0.99 | locus YBR229C, strain ROT2, active compounds read low 0.984 | locus YDL101C, strain DUN1, active compounds read low 0.997 | [2] 0.975 | locus YEL061C, strain CIN8, active compounds read low 0.999 | [3] 0.997 | locus YHR030C, strain SLT2, active compounds read low 0.869 | locus YHR087W, strain rtc3, active compounds read low 0.993 | locus YJL187C, strain SWE1, active compounds read low 1 | locus YJR043C, strain POL32, active compounds read low 0.979 | locus YJR075W, strain HOC1, active compounds read low 0.997 | locus YKL190W, strain CNB1, active compounds read low 0.997 | locus YLR039C, strain RIC1, active compounds read low 1 | locus YLR058C, strain SHM2 (second series), active compounds read low 0.987 | locus YLR085C, strain ARP6, active compounds read low 0.877 | locus YLR262C, strain YPT6, active compounds read low 0.915 | locus YML094W, strain GIM5, active compounds read low 0.993 | locus YMR219W, strain ESC1, active compounds read low 0.988 | locus YMR263W, strain SAP30, active compounds read low 1.01 | [4] 0.966 | locus YNL298W, strain CLA4 (second series), active compounds read low 0.936 | locus YNL322C, strain KRE1, active compounds read low 0.971 | locus YNR030W, strain Alg12, active compounds read low 0.955 | locus YPL055C, strain LGE1, active compounds read low 1 | [5] 0.949 | locus YPR135W, strain CTF4, active compounds read low 0.945

CCN1C[C@]2(C)CC[C@H](O)[C@@]34C5C[C@@H]6[C@@H](OC)C[C@@](O)(C5[C@H]6O)[C@@H](CC23)C14 (some centres not stated)
inactive: [1] 1.01 | locus YAL040C, strain CLN3, active compounds read low 1 | locus YCL061C, strain MRC1 (second series), active compounds read low 1 | [2] 0.996 | locus YDR363W, strain ESC2, active compounds read low 1.03 | locus YER002W, strain NOP16, active compounds read low 1.01 | [3] 0.999 | locus YGR229C, strain SMI1, active compounds read low 1.02 | locus YMR307W, strain GAS1, active compounds read low 0.999 | locus YNL128W, strain TEP1, active compounds read low 1 | [4] 1.01 | locus YNL175C, strain NOP13, active compounds read low 1.01 | locus YNL197C, strain WHI3, active compounds read low 1.01 | locus YNL224C, strain SQS1, active compounds read low 0.997 | locus YOR083W, strain WHI5 (second series), active compounds read low 1.01 | [5] 1
